Hit rate of the full screen: of about 96,000 compounds, about 20,000 (21%) were called active. Only a sample is shown. A number with no mark means an inactive call.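 How the source made its calls: active means CYP2C19 inhibition above a set limit at 5 µM in the primary screen (cut at about 50% in these data); inactive means the rest.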
Target: Cytochrome P450 2C19 (Homo sapiens) (UniProt P33261)
Assay: blockers of cytochrome P450 2C19 activity – biochemical, luminescence, ADME assay, primary screen (AID 778);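 further: plate controls were negative control wells for no effect and 2.5 mM tranylcypromine positive control for full effect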
Conditions: CYP2C19 Supersomes, luciferin-H EGE luminescence, 30 min; at 5 µM; hits give high values

Cytochrome P450 2C19 (Homo sapiens), sequence (P33261 whole entry, looked up): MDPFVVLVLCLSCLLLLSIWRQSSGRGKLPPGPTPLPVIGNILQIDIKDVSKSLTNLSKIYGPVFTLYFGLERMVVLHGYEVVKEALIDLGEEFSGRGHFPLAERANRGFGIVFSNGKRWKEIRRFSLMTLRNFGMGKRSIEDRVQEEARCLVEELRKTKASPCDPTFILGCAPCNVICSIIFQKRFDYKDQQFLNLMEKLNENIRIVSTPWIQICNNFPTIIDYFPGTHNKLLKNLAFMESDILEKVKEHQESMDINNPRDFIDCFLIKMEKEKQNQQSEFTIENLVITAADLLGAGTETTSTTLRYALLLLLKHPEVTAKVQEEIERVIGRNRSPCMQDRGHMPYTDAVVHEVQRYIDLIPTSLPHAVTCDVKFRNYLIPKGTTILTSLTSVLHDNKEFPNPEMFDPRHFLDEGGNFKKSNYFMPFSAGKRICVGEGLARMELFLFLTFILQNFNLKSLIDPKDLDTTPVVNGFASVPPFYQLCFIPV

First: O=C(CN1CCOCC1)Nc1c2c(nc3c1CCC3)CCC2
Second: O=C(Cn1cc2c(n1)CCCCC2)NCCN1CCOCC1
The inhibition of the first is higher: -3% for the first, -10.3% for the second.

First: Fc1ccccc1/C=C1\CCCC2=C1Nc1ncnn1C2c1ccccc1F (configuration not stated)
Second: c1ccc(CCN2CN=C(Nc3nc4ccccc4o3)NC2)cc1
The inhibition of the first is higher: 45.3% for the first, 29.5% for the second.

First: COc1ccc(C(=O)/C=C/Nc2ccccn2)cc1
Second: COc1cccc(C(=O)Nc2ccc(NC(=O)c3ccco3)cn2)c1
The inhibition of the first is higher: 46.4% for the first, 38.7% for the second.

Compared with `CN1CCc2c(sc3c2c(NCc2ccco2)nc2nnnn23)C1`, `O=C(Cn1nnc(-c2ccc3c(c2)OCO3)n1)NCc1ccco1` is lower in inhibition: 37.8% for the first, 0.8% for the second.

Compared with `CCOc1ccc(NC(=O)C2CC(=O)N=C(N)S2)cc1` (configuration not stated), `CN=C1SC(CC(=O)Nc2ccc(C(=O)O)cc2)C(=O)N1C` (configuration not stated) is lower in inhibition: -0.4% for the first, -4.9% for the second.

Going from `O=C(Nc1ccccc1)O/N=C1\CCCCC1c1ccc([N+](=O)[O-])cc1[N+](=O)[O-]` (configuration not stated) to `O=C(Nc1cccc2ccccc12)c1onc2c1CCCC2`, the inhibition falls from 36.8% to 7.1%.

Going from `O=C1NC2(CCCCC2)N=C1c1ccccc1` to `CSc1nc(O)c(Cc2ccccc2)c(=O)[nH]1`, the inhibition rises from 25% to 26.1%.

First: Cc1cc(C)c2c(-n3cccc3)c(C(=O)NNS(=O)(=O)c3ccc(F)cc3)sc2n1
Second: CCn1c(SCC(=O)Nc2ccc(S(=O)(=O)Nc3onc(C)c3C)cc2)nnc1-c1ccccc1
The inhibition of the first is higher: 31% for the first, 16.5% for the second.

First: CC(C)(C)C(=O)c1cnc(Nc2ccccc2)s1
Second: COC(=O)Cc1csc(Nc2c(C)n(C)n(-c3ccccc3)c2=O)n1
The inhibition of the first is higher: 36.7% for the first, -4.9% for the second.

First: CNC(=O)CSc1nnc(CCc2ccccc2)n1-c1ccccc1
Second: Cc1c(C(=O)NCc2ccccc2)cnn1-c1ccccc1
The inhibition of the first is lower: -8.1% for the first, 11.5% for the second.

Compared with `O=c1[nH]c(CSc2ncc(-c3ccc(F)cc3)n2Cc2ccco2)nc2ccccc12`, `COc1ccc(CCn2c(=N)c(C(=O)NCc3ccco3)cc3c(=O)n4cccc(C)c4nc32)cc1` is lower in inhibition: 32% for the first, 25.7% for the second.

First: CC(C)c1ccc(-c2nn[nH]n2)cc1
Second: CCOC(=O)c1ccc(-c2ccc(C(=O)Nc3cccnc3)o2)cc1
The inhibition of the first is higher: 25.4% for the first, 14.1% for the second.

First: O=c1nc(N2CCOCC2)nc2n1CCO2
Second: O=P(c1ccc2c(c1)OCCO2)(N1CCOCC1)N1CCOCC1
The inhibition of the first is lower: 1.1% for the first, 21.2% for the second.

Going from `Cc1ccc2nc(NCCCNC(=O)c3cnccn3)c(C#N)cc2c1` to `Cc1cc(C)c2nc(N3CCCC3)c(C#N)cc2c1`, the inhibition falls from 17.1% to -2.3%.

First: CCCCN1C(=O)/C(=C2/C=CC=CN2C)SC1=S
Second: CCOC(=O)CSc1nncc2ccc(OC)c(OC)c12
The inhibition of the first is higher: 30.2% for the first, 11.3% for the second.

First: CCN(CC)c1nc(-c2ccccc2)cc(C(F)(F)F)c1C#N
Second: CCN(CC)c1ccc2oc(=O)c(C)nc2c1
The inhibition of the first is lower: 11.4% for the first, 18.7% for the second.

Going from `COc1ccc(OCC(=O)N2CCN(C(=O)COc3ccccc3)CC2)cc1` to `COc1ccc(N2CCN(C(=O)CNC(=O)c3ccc(C(C)(C)C)cc3)CC2)cc1`, the inhibition falls from 19.3% to 3.3%.

Going from `O=C(Cn1c(=S)nc2ccccn21)N1CCc2ccccc2C1` to `CCOC(=O)C(C)Oc1cccc2c(=O)n(CC(=O)N3CCc4ccccc43)ccc12` (configuration not stated), the inhibition falls from 23.6% to 8.2%.

First: CC1CN(C(=O)CN2C(=O)NC(C)(c3ccccc3)C2=O)CC(C)O1 (configuration not stated)
Second: COc1cccc(Nc2nnc(SCC(=O)N3CC(C)OC(C)C3)s2)c1 (configuration not stated)
The inhibition of the first is lower: -12.4% for the first, 36% for the second.

Compared with `CCN1CCN(CCCCOc2ccccc2F)CC1`, `CCOC(=O)Nc1ccc2c(c1)N(C(=O)CCN1CCN(CCO)CC1)c1ccccc1CC2` is lower in inhibition: 2.6% for the first, -24.8% for the second.

Compared with `Cc1nnc(NC(=O)CSc2nccn2-c2cccc(C)c2C)s1`, `Cc1sc2c(c1C)c(=O)n(-c1ccccc1)c1nncn21` is lower in inhibition: 13.4% for the first, -7.8% for the second.

Going from `CCOc1ccc(CCNC(=O)C2CCN(c3ccc(N4CCOCC4)nn3)CC2)cc1OCC` to `CCOc1ccc(CNC(=O)C2CC(=O)N(C3CCCC3)C2)cc1OC` (configuration not stated), the inhibition falls from 13.9% to -8%.

First: COc1ccc(CNC(=O)c2cc3c(=O)n4ccccc4nc3n(CC3CCCO3)c2=N)cc1 (configuration not stated)
Second: CCOc1ccc(N(CC(=O)NCc2ccc(OC)cc2)S(=O)(=O)c2c(C)noc2C)cc1
The inhibition of the first is lower: 6.2% for the first, 15.3% for the second.

First: COc1cc(OC)cc(-c2cc3nc(C4CCN(C(=O)OC(C)(C)C)CC4)cc(=O)n3[nH]2)c1
Second: COc1ccc(CNC(=O)c2c(C)cc(=O)oc2C)cc1OC
The inhibition of the first is lower: 2.8% for the first, 5.4% for the second.

Compared with `CC(Cc1cccs1)NC(=O)NC1CCCCC1` (configuration not stated), `COc1cc(OC)c(C(=O)NC2CCCCCC2)cc1OC` is higher in inhibition: 21% for the first, 43.7% for the second.

Going from `CCOc1cc(-c2nc3cc(C)ccn3c2NCC2CCCO2)ccc1O` (configuration not stated) to `Cn1c(=O)c2[nH]c(NCC3CCCO3)nc2n(-c2ccccc2)c1=O` (configuration not stated), the inhibition falls from 2.7% to -1%.

Going from `O=C(Cn1nc(Cc2cccnc2)c2ccccc2c1=O)NCC1COc2ccccc2O1` (configuration not stated) to `O=C(Cn1cnc2ccccc2c1=O)NCC1COc2ccccc2O1` (configuration not stated), the inhibition falls from 36.1% to 22.7%.

Going from `Cc1nn(CC(=O)Nc2ccc3c(c2)nc(CN2CCCCC2)n3C)c(=O)c2ccccc12` to `O=C(Nc1ccc2sc3ccccc3c(=O)c2c1)c1ccccc1Cl`, the inhibition rises from 10.5% to 14.5%.

Compared with `Cc1cc(=O)cc(C)[nH]1`, `COCc1cc(C(C)=O)ccc1OC` is higher in inhibition: 4.5% for the first, 6.2% for the second.

Going from `CC(C)c1ccc(N2CCN(C(=O)c3ccccc3NC(=O)/C=C(\C(=O)O)c3ccccc3)CC2)cc1` to `Cn1c(=O)cc(SCC(=O)N2CCN(C(=O)c3ccco3)CC2)c2ccccc21`, the inhibition falls from 21.7% to -17%.

Compared with `Cc1ccc(Cc2cnc(N)s2)o1`, `CSCCC(NC(=O)c1ccco1)C(=O)OCC(=O)Nc1ncc(Cl)c(C)c1Cl` (configuration not stated) is higher in inhibition: 8.3% for the first, 12.9% for the second.

Going from `CC1CC(C)CN(S(=O)(=O)c2cccc(C(=O)N3C(=O)c4cccc(N)c4C3=O)c2)C1` (configuration not stated) to `CCOC(=O)c1cccc(NC(=O)CN(c2ccc(C)cc2)S(=O)(=O)c2c(C)noc2C)c1`, the inhibition rises from 5.9% to 17.3%.

First: CC(=O)NC1CC2CCCC(C1)N2CC(=O)Nc1ccccc1 (configuration not stated)
Second: CC1CC(c2ccccc2)n2nc(NC(=O)c3cccs3)nc2N1 (configuration not stated)
The inhibition of the first is higher: 11.5% for the first, 7.3% for the second.

First: COC(=O)c1cn(-c2ccccc2)nc1-c1cccnc1
Second: Cc1c2cnn(-c3ccccc3)c(=O)c2c(C)n1CCCC(=O)N1CCN(C)CC1
The inhibition of the first is higher: 30.5% for the first, -16% for the second.

First: CCOC(=O)C1CCN(Cc2coc3ccc(Cl)cc3c2=O)CC1
Second: Cc1ccc(CNC(=O)CN2CCN(Cc3ccc(Cl)cc3)C2=O)cc1
The inhibition of the first is lower: 6.5% for the first, 15.1% for the second.

First: CC(=O)C1C(c2ccc(Cl)cc2)NC(=O)NC1(O)C(F)(F)F (configuration not stated)
Second: O=C(/C=C/c1cc2c(cc1Br)OCO2)NCc1ccc(Cl)cc1
The inhibition of the first is higher: 39% for the first, -11.1% for the second.

First: CCc1cccc2c(C=C(C#N)C#N)cn(CC(=O)N3CCCCC3)c12
Second: CS(=O)(=O)N(CC(=O)N1CCN(Cc2ccc3c(c2)OCO3)CC1)c1ccc2c(c1)OCO2
The inhibition of the first is higher: -0.7% for the first, -4.8% for the second.

Compared with `O=C(CN(c1ccc2c(c1)OCCO2)S(=O)(=O)c1ccccc1)Nc1ccc2c(c1)OCO2`, `N/C(=N\c1nc2ccccc2o1)NC(=O)C(Cc1ccccc1)N1C(=O)c2ccccc2C1=O` (configuration not stated) is higher in inhibition: 26.7% for the first, 35.9% for the second.

Compared with `CCOc1ccc(N(CC(=O)NC2CCCCCC2)S(=O)(=O)c2c(C)[nH]c(=O)[nH]c2=O)cc1`, `CC(=O)N(CN1C(=O)C2CC=CCC2C1=O)c1cccc(Cl)c1` (configuration not stated) is higher in inhibition: 25.2% for the first, 46.5% for the second.

Compound `Fc1ccc(Br)cc1/C=N/n1cnnc1` has an inhibition of 13.9%.

For `COc1ccccc1Oc1ccc(S(=O)(=O)Nc2cccnc2)cc1`, the inhibition was 87.6% (active).
In the case of `O=S(=O)(Nc1ccccn1)c1ccc(Oc2ccccc2)cc1`, the inhibition is reported as 90.2% (active).
`CCn1c(Cc2ccccc2)nnc1SCc1nc2ccccc2c(=O)[nH]1` was tested, and the inhibition was 70.3% (active).
`CCn1c(Cc2ccccc2)nnc1SCC(=O)Nc1ccccc1` was tested, and the inhibition was 74% (active).
`O=C(COc1ccccc1)N1CCc2ccccc2C1` was tested, and the inhibition was 87.9% (active).
In the case of `CCOc1ccc(CCNC(=O)C(CC)n2nc(C)n3c(cc4sccc43)c2=O)cc1OCC` (configuration not stated), the inhibition is reported as 57.8% (active).
For `CCC(C(=O)NCc1ccc(OC)cc1)n1nc(C)n2c(cc3occc32)c1=O` (configuration not stated), the inhibition was 58.8% (active).
`Cc1ccc(NC(=O)Cn2nc(C)c3ccccc3c2=O)c(C)c1` was tested, and the inhibition was 56.1% (active).
With `CC(=O)N1CCN(c2ccc(NCc3ccc(C(C)C)cc3)cc2)CC1` the inhibition was 50.5% (active).
`O=C(Nc1cccnc1)c1noc2c1CCCCC2` was tested, and the inhibition was 64.2% (active).
With `O=C(NCc1cccnc1)c1cn(-c2ccccc2)nc1-c1cccs1` the inhibition was 89.6% (active).
For `CCOC(=O)C1CCCCN1Cc1ccc(OC)c(OC)c1OC` (configuration not stated), the inhibition was 58.1% (active).
For `COc1cccc2c(=O)n(CC(=O)N3CCCCCC3)ccc12`, the inhibition was 56.9% (active).
For `Cc1noc(C)c1S(=O)(=O)N(CC(=O)NCc1ccc(Cl)cc1)c1ccc2c(c1)OCO2`, the inhibition was 72.8% (active).
With `CS(=O)(=O)N(CC(=O)NCc1ccco1)c1ccc2c(c1)OCO2` the inhibition was 59.5% (active).
In the case of `CCOc1ccc(N(CC(=O)OC)S(=O)(=O)c2c(C)noc2C)cc1`, the inhibition is reported as 50.6% (active).
For `Cc1noc(C)c1S(=O)(=O)N(CC(=O)Nc1ccc2c(c1)OCCO2)c1ccc(C(C)C)cc1`, the inhibition was 55.8% (active).
In the case of `COc1ccc(CC(=O)c2ccc(O)cc2O)cc1OC`, the inhibition is reported as 88% (active).

— PubChem BioAssay AID778 (Sanford-Burnham Center for Chemical Genomics, 2007)
